Measurements published in PubChem BioAssay (NCATS).
Unmarked numbers belong to inactive results. Results filed as inconclusive are left out. Activity calls are given as the source filed them. Unless noted, calls follow the shape of the dose curve; as a rule, active = well fitted curve in the direction sought with a large enough effect; inconclusive = small, poorly fitted or top-dose-only effect, or another doubt; inactive = no such curve, though single readings can be large; an effect the other way counts as inactive or inconclusive.

Tests used:
[1] = target: Lysosomal acid glucosylceramidase (Homo sapiens) (UniProt P04062); assay: Glucocerebrosidase-p2 (AID 348; in the data active = potency below about 10 µM; also: potency is read from the fitted curve at half-maximal effect); conditions: purified GBA, blue fluorogenic substrate, 40 min
Outline: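 Compounds titrated from 0.6 nM upwards against 0.2 nM enzyme in pH 5.9 citric acid/KH2PO4, taurocholate, tween-20; blue fluorogenic substrate 80 uM, 40 min room temperature, stopped and read Ex 365/Em 440 for AC50.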

[2] = AP1 Signaling Pathway (AID 357; active = well fitted curve in either direction with a large enough effect, not every such curve was filed as active;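 also: ME-180 reporter cells stimulated with EGF at its EC50 level; % is scaled to controls: 0 for no effect and ±100 for the full control effect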); conditions: ME-180 AP-1-bla reporter, EGF-induced, beta-lactamase ratio, 5 h; at 7.69 µM (top of the series) unless noted
Outline: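 Beta-lactamase reporter under AP-1 response element, ME-180 background. Stimulus: EC50 EGF. Compound exposure 5 h, 37 °C. Detection: CCF4, 2.5 h RT, 460/530 nm. Values: AC50 from titration.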

[3] = target: Cytochrome P450 1A2 (Homo sapiens) (UniProt P05177); assay: p450-cyp1a2 (AID 410; calls by dose curve; also: potency is read from the fitted curve at half-maximal effect); conditions: recombinant CYP1A2, luciferin-ME demethylation, luminescence; series mostly up to 57 µM
Outline: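 Human CYP1A2 (20nM) demethylated Luciferin-ME at its Km (100uM) in 100mM KPO4. After 10 min compound preincubation, NADPH regeneration ran the reaction 60 min at room temperature. Luciferin was read by luminescence, normalized to 57 uM furafylline.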

[4] = NFAT Signaling Pathway (AID 444; active = well fitted curve in either direction with a large enough effect, not every such curve was filed as active;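 also: carbachol stimulus at about its EC50 of 1 µM final; % is scaled to controls: 0 for no effect and ±100 for the full control effect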); conditions: Jurkat NFAT-bla M1, carbachol, beta-lactamase ratio, 5 h; at 7.69 µM (top of the series) unless noted
Outline: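 Read-out: CCF4 FRET ratio (460 nm/530 nm) after 1 h RT dye loading, used for %activity and AC50 from titration series. Cells: Jurkat NFAT-β-lactamase/M1 line, treated with compound plus 1 uM carbachol for 5 h, 37 °C.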

[5] = Stat Signaling Pathway (AID 446; active = well fitted curve in either direction with a large enough effect, not every such curve was filed as active;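 also: ME-180 cervical cancer cells given 40 pM IL-6 alongside compound; SIE-controlled beta-lactamase reporter measured as 460/530 nm FRET emission ratio; % is scaled to controls: 0 for no effect and ±100 for the full control effect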); conditions: ME-180 SIE beta-lactamase reporter, IL-6 stimulated, 5 h; at 7.69 µM (top of the series) unless noted
Outline: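 ME-180 SIE-bla cells; overnight plating; cpd + IL-6 40 pM, 5 h, 37 C; LiveBLAzer 2.5 h RT; 460/530 nm emission ratio. Normalized to 300 pM IL-6 and 125 nM JAK inhibitor controls.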

[6] = target: Glucocorticoid receptor (Homo sapiens) (UniProt P04150); assay: GR-GFP Redistribution (AID 450;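 active = compounds whose dose series gives a full or clear partial fitted curve of increased nuclear translocation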; also: potency is read from the fitted curve at half-maximal effect); conditions: U2OS GR-GFP nuclear translocation, laser cytometry, 2 h
[7] = target: Glucocorticoid receptor (Homo sapiens) (UniProt P04150); assay: GR-EFC Redistribution (AID 451; calls by dose curve; also: potency is read from the fitted curve at half-maximal effect); conditions: CHO-K1 GR-EFC translocation, beta-gal luminescence, 2 h
Outline: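 Translocation of GR-ED fusion to nuclear EA restores b-gal, read by luminescence after 1 h room-temperature detection. Engineered CHO-K1 biosensor cells, 1,000/well, exposed 2 h at 37 C to titrations up to 46 uM final.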

[8] = target: Mitogen-activated protein kinase 10 (Mus musculus) (UniProt Q61831); assay: JNK3 AlphaScreen Assay (AID 530; active = well fitted curve in either direction with a large enough effect, not every such curve was filed as active;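 also: kinase came from lysate of stimulated human HepG2 cells; signal reports phosphorylation of biotinylated GST-cJun 1-79 at Ser73 with 10 µM ATP; % is scaled to controls: 0 for no effect and ±100 for the full control effect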); conditions: JNK3 lysate, c-Jun phosphorylation; series mostly up to 57.1 µM
Outline: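 Room-temperature AlphaScreen kinase assay; pre-activated HepG2 lysate as JNK3 source, biotin-GST-cJun(1-79) substrate, 10 uM ATP, compound 15 min preincubation.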

[9] = target: 3',5'-cyclic-AMP phosphodiesterase 4B (Homo sapiens) (UniProt Q07343); assay: qHTS Assay for Inhibitors of PDE-IV (AID 607; active = well fitted activation curve with a large enough effect in the main read-out, with a control signal flat, not every such curve was filed as active; also: potency is read from the fitted curve at half-maximal effect); conditions: HEK293 ACTOne CNG channel cells, membrane potential fluorescence; series mostly up to 22.9 µM
Outline: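 ACTOne HEK293 cells carry a modified cAMP-gated CNG channel and express endogenous PDE4; plated 1000 cells/well, compounds up to 22.9 uM final. Membrane-potential dye fluorescence (ex 535/em 590) was read; parental cells received 10 uM forskolin + 100 uM RO 20-1724.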

[10] = target: Cytochrome P450 2C9 (Homo sapiens) (UniProt P11712); assay: qHTS Assay for Inhibitors and Substrates of Cytochrome P450 2C9 (AID 883); conditions: recombinant CYP2C9, luciferin-H luminescence, 60 min; series mostly up to 57.1 µM; also: % is scaled to controls: 0 for no effect and ±100 for the full control effect; nearly all actives have a fitted effect of over 60% in size
Outline: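 Luminescent read-out of deoxyluciferin hydroxylation, normalized to 57uM sulphaphenazole (AC100). Reaction: 10nM enzyme, 100uM Luciferin-H (equal to KM), 25mM KPO4, 10 min compound preincubation, then 60 min with NADPH regeneration, both at 37C.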

[11] = target: Cytochrome P450 3A4 (Homo sapiens) (UniProt P08684); assay: qHTS Assay for Inhibitors and Substrates of Cytochrome P450 3A4 (AID 884); conditions: recombinant CYP3A4, Luciferin-PPXE luminescence; series mostly up to 57.1 µM; also: potency is read from the fitted curve at half-maximal effect; nearly all actives have a fitted effect of over 50% in size
Outline: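 20 nM human CYP3A4 with 25 uM Luciferin-PPXE (at KM) in 200 mM KPO4, preincubated 10 min with compound; NADPH regeneration started a 60 min RT reaction. Luciferin detected by luminescence, normalized to 57 uM ketoconazole as full inhibition.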

[12] = target: Cytochrome P450 3A4 (Homo sapiens) (UniProt P08684); assay: qHTS Assay for Activators of Cytochrome P450 3A4 (AID 885); conditions: recombinant CYP3A4, Luciferin-PPXE luminescence, 60 min; series mostly up to 57.1 µM; also: nearly all actives have a fitted effect of over 65% in size
Outline: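 20nM CYP3A4 + 25uM Luciferin-PPXE (=KM), 200mM KPO4; cpd 10 min RT; NADPH regen, 60 min RT; stop w/ detection buffer, 20 min; luminescence. Normalized to 57 uM ketoconazole.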

[13] = target: Ubiquitin carboxyl-terminal hydrolase 1 (Homo sapiens) (UniProt O94782); assay: Inhibitors of USP1/UAF1: Pilot qHTS (AID 504865); conditions: purified USP1/UAF1, Ub-rhodamine cleavage fluorescence; series mostly up to 54.9 µM;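 also: rhodamine fluorescence freed from ubiquitin-rhodamine substrate followed over time; top concentration of the series differs between compounds; % is scaled to controls: 0 for no effect and ±100 for the full control effect; nearly all actives have a fitted effect of over 35% in size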
Outline: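 1nM USP1/UAF1 + cpd, 15 min RT; start w/ Ub-Rho 150nM final; kinetic FL 480/540 nm, 6 reads q60 s. Buffer 50mM HEPES pH 7.8, 0.5mM EDTA, 1mM TCEP, 0.01% Tween-20, 0.1 mg/ml BSA.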

[14] = Primary qHTS for small molecule stabilizers of the endoplasmic reticulum resident proteome: Secreted ER Calcium Modulated Protein (SERCaMP) assay (AID 1508630); conditions: SH-SY5Y GLuc-SERCaMP (Gaussia luciferase released on ER calcium loss) secretion, thapsigargin, luminescence; series mostly up to 38.4 µM; also: % is scaled to controls: 0 for no effect and ±100 for the full control effect
Outline: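 GLuc-SERCaMP-expressing SH-SY5Y cells, pretreated 16 h with compound, are challenged with thapsigargin to empty ER calcium stores; after 4 h, coelenterazine is added directly to the medium and luminescence is imaged.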

[15] = target: Dual specificity protein kinase CLK4 (Homo sapiens) (UniProt Q9HAZ1); assay: qHTS Assay for Inhibitors of CDC-like Kinase 4 (ADP-FP Assay) (AID 1795); conditions: Transcreener ADP fluorescence polarization; series mostly up to 50 µM;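 also: recombinant human CLK4 phosphorylating RS repeat peptide at 1 µM ATP; % is scaled to controls: 0 for no effect and ±100 for the full control effect; nearly all actives have a fitted effect of over 60% in size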
Outline: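 FP readout: Orange Transcreener ADP2 tracer (4 nM) plus ADP antibody, read after 30 min at room temperature. Kinase step: 6.25 nM Clk4, 100 uM RS peptide, 1 uM ATP, pH 7.5, 1 h.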

[16] = qHTS Assay for Identification of Small Molecule Agonists for Hypoxia Response Element Signaling Pathway (AID 914; active = well fitted activation curve with a large enough effect in the signal ratio, with a control signal flat, not every such curve was filed as active; the % refers to the signal ratio; also: % of control where 0% means no effect); conditions: ME-180 (cervical carcinoma) HRE-bla reporter, beta-lactamase ratio, CoCl2, 17 h; activation: active compounds read high
Outline: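 Read-out: CCF4 FRET ratio of 460nm to 530nm emission (excitation 405nm) after 2.5 hours at room temperature, taken from HRE-bla ME-180 cells that had been exposed to compound and EC50 CoCl2 for 17 hours.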

[17] = target: Cytochrome P450 2D6 (Homo sapiens) (UniProt P10635); assay: qHTS Assay for Inhibitors and Substrates of Cytochrome P450 2D6 (AID 891); conditions: recombinant CYP2D6, luciferin-ME EGE luminescence; series mostly up to 57.1 µM; also: potency is read from the fitted curve at half-maximal effect; nearly all actives have a fitted effect of over 60% in size
Outline: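 Human CYP2D6 (5 nM) with 30 uM Luciferin-ME EGE (at Km) in 100 mM KPO4, compound preincubated 10 min, then NADPH regeneration system for 60 min at room temperature. Luciferin read by luminescence; normalized to 1.43 uM quinidine.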

[18] = Confirmation and Secondary Assay for Modulators of Hemoglobin Beta Chain Splicing at IVS2 654 locus (AID 910); conditions: HeLa EGFP-654 splicing reporter, GFP fluorescence, 48 h; series mostly up to 38.3 µM;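 also: HeLa cells stably carrying EGFP split by mutant beta-globin IVS2-654 intron; per-well total GFP intensity by laser scanning cytometry after 2-day treatment; % of control where 0% means no effect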
Outline: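 Readout: per-well total peak green fluorescence (488 nm ex, 500–520 nm em) from objects 5–250 µm, reflecting correct splicing of an EGFP-654 reporter. Compounds were applied for 2 days at 37 °C to overnight-plated HeLa EGFP-654 cells; controls were DMSO and 500 nM IVS2-654 PNA.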

[19] = Confirmation and Secondary Assay for Modulators of Hemoglobin Beta Chain Splicing at IVS2 705 locus (AID 930); conditions: HeLa EGFP-705 splicing reporter, GFP fluorescence, 48 h; series mostly up to 38.3 µM;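 also: HeLa cells stably expressing the EGFP-705 splicing reporter; GFP fluorescence per well restored by corrected splicing of the IVS2-705 intron in EGFP; % of control where 0% means no effect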
Outline: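 HeLa EGFP-705 reporter; 500 cells/well, o/n 37C 5% CO2; cpd 2 d; 488 ex/500-520 em laser scan; total peak GFP intensity/well. Ref: 500 nM […] antisense PNA.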

Dual specificity protein kinase CLK4 (Homo sapiens), sequence (Q9HAZ1 whole entry, looked up): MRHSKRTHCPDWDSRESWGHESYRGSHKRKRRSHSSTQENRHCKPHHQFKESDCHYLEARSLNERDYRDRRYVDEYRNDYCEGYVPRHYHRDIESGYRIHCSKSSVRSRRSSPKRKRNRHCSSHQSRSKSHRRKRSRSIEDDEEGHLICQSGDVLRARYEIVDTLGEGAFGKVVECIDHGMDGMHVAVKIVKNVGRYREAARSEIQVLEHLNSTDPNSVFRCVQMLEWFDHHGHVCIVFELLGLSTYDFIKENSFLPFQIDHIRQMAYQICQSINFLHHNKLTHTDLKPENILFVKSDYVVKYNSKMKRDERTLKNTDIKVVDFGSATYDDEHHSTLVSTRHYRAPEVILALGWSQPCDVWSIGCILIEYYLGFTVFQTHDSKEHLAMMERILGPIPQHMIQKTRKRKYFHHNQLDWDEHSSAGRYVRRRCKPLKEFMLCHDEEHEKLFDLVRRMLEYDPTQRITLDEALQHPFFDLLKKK
Lysosomal acid glucosylceramidase (Homo sapiens), sequence (P04062 whole entry, looked up): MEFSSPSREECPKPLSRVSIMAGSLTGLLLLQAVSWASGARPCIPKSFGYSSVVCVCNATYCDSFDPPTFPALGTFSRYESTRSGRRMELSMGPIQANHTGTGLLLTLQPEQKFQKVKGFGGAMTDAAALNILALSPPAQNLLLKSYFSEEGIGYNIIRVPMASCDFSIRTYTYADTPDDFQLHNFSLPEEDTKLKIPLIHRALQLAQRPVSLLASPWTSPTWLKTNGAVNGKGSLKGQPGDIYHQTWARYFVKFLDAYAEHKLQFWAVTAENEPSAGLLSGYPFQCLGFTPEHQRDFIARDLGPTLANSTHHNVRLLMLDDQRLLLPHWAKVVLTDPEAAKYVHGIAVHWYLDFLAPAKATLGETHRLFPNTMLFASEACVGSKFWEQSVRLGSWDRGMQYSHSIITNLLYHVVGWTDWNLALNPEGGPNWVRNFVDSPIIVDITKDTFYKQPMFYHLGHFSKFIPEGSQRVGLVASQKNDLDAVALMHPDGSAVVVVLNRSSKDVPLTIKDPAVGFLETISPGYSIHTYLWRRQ
Cytochrome P450 1A2 (Homo sapiens), sequence (P05177 whole entry, looked up): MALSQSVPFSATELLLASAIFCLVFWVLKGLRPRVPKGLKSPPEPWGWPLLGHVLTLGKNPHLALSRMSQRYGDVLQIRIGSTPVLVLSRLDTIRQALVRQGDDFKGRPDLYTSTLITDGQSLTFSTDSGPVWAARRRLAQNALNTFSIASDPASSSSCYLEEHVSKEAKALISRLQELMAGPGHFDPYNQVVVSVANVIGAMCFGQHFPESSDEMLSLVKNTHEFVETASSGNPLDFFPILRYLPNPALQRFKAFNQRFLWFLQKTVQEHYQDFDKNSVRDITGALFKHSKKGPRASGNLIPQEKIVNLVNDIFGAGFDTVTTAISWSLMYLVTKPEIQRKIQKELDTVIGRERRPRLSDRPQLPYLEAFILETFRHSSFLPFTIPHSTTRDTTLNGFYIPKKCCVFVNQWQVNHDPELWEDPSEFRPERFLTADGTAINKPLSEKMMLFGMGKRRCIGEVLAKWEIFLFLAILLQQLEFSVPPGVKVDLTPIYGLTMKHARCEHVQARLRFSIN
Ubiquitin carboxyl-terminal hydrolase 1 (Homo sapiens), sequence (O94782 whole entry, looked up): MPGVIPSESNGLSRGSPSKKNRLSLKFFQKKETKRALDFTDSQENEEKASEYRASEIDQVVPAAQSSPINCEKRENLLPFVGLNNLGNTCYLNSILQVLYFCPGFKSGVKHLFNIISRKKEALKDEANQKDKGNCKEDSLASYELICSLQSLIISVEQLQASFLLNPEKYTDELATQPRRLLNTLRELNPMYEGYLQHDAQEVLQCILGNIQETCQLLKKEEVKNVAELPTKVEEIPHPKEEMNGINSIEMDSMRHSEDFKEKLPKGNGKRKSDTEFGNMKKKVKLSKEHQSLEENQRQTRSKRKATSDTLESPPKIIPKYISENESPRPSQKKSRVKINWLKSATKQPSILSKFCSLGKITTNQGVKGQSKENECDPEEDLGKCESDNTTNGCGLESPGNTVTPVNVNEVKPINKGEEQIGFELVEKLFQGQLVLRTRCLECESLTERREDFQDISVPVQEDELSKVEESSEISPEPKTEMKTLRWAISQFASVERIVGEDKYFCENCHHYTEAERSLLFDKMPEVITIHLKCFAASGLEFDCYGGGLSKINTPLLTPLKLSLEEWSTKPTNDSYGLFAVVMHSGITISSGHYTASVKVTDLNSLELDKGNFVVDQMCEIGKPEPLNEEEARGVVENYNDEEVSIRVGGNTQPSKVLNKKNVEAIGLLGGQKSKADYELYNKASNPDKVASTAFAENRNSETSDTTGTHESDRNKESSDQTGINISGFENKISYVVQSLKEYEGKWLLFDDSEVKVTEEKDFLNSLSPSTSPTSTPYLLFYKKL
Glucocorticoid receptor (Homo sapiens), sequence (P04150 whole entry, looked up, the tested form may be a part): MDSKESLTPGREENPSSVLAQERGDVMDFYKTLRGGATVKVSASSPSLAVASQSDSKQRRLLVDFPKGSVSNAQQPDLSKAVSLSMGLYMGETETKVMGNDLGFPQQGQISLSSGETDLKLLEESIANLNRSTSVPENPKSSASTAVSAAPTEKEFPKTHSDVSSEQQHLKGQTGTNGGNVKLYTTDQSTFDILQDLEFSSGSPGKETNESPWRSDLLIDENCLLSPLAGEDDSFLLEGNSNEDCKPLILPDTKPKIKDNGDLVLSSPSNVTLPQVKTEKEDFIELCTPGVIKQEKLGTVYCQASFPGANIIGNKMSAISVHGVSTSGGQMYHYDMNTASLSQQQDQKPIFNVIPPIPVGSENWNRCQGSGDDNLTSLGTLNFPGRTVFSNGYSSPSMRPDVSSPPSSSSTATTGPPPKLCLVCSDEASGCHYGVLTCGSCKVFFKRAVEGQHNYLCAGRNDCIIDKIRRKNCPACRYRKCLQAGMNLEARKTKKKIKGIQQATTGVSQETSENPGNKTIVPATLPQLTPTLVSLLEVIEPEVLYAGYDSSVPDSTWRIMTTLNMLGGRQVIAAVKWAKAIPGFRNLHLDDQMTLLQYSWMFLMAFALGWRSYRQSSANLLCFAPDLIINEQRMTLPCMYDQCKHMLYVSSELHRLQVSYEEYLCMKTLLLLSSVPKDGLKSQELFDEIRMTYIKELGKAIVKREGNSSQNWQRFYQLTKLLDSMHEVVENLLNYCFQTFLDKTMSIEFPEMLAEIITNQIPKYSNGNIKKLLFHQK
3',5'-cyclic-AMP phosphodiesterase 4B (Homo sapiens), sequence (Q07343 whole entry, looked up): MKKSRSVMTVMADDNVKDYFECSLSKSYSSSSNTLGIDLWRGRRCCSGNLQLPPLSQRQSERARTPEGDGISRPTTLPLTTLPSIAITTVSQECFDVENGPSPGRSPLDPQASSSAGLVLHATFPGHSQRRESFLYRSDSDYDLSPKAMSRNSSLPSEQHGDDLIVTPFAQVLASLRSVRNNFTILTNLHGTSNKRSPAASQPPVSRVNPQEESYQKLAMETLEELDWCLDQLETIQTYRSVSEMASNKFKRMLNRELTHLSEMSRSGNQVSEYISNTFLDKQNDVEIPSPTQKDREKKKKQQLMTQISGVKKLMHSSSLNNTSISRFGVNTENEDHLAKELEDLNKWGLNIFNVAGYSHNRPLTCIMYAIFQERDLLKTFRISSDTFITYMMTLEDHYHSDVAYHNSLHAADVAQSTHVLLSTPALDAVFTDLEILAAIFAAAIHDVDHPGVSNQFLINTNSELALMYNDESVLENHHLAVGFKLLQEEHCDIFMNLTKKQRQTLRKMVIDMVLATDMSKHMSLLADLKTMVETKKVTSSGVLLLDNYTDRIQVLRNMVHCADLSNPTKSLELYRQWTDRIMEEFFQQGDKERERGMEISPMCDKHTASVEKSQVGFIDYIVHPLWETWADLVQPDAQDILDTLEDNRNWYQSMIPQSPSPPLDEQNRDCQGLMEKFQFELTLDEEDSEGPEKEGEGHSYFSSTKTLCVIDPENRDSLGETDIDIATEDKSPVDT
Cytochrome P450 3A4 (Homo sapiens), sequence (P08684 whole entry, looked up): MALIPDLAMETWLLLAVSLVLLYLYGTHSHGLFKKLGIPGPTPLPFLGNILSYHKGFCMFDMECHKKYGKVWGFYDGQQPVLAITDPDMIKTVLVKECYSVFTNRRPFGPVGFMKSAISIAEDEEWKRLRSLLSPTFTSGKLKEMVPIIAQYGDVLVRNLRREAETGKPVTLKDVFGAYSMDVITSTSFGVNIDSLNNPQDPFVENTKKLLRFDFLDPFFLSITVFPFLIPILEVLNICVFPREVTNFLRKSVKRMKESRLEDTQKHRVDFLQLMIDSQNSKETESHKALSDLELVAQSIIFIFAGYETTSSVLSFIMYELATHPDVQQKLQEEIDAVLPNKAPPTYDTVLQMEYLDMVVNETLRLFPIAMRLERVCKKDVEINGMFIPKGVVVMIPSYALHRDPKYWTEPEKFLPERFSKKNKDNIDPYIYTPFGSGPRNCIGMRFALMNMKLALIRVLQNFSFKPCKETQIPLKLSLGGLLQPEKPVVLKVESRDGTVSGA
Cytochrome P450 2D6 (Homo sapiens), sequence (P10635 whole entry, looked up): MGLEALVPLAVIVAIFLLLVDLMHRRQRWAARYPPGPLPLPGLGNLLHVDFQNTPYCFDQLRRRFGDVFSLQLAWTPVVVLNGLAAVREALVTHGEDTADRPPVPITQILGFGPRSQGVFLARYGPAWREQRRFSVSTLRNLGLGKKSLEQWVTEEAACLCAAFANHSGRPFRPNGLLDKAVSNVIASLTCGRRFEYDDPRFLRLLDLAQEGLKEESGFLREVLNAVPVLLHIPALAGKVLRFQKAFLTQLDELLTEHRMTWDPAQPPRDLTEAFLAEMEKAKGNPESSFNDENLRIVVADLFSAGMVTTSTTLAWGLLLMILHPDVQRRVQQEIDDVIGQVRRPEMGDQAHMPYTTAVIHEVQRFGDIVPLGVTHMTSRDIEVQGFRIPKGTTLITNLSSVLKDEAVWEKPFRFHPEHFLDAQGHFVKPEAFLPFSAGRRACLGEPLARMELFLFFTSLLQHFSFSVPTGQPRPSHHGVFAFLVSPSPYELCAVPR

Row | Compound | Potency [1] | activity change, negative = inhibition [2] | Potency [3] | activity change, negative = inhibition [4] | activity, negative = inhibition [5] | Potency [6] | Potency [7] | Potency [8] | Potency [9] | activity change, negative = inhibition [10] | Potency [11] | Potency [12] | Potency [13] | outcome [14] | Potency [15] | activation [16] | Potency [17] | Potency [18] | outcome [19]
1 | COc1ccc(CNc2ccnc(-c3cccc(NS(C)(=O)=O)c3)n2)c(OC)c1 | > 11.4 µM | -18.2% | 15.8 µM (active) | 8.15% | -1.05% | > 46 µM | > 46 µM | inactive | 2 µM (active) | 20.5% [at 2.29 µM] | 3.98 µM (active) | inactive | inactive | inactive |  |  |  |  | 
2 | COc1ccccc1CNc1ncncc1-c1cccc(NS(C)(=O)=O)c1 |  | -18.5% |  | 22.3% | -7.42% | > 46 µM | > 46 µM | inactive | inactive |  | 0.251 µM (active) | inactive | inactive | inactive | inactive |  |  |  | 
3 | COCCNc1nc(-c2ccccc2C(F)(F)F)nc2ccccc12 |  | -4.03% | 1.26 µM (active) | 5.96% | 15.8% | > 46 µM | > 46 µM | inactive |  |  |  | inactive | inactive | inactive | inactive |  |  |  | 
4 | COc1ccc2[nH]cc(CCNc3ncncc3-c3ccc(C(=O)N(C)C)cc3)c2c1 |  | -13.2% | 20 µM (active) | 5.64% | 4.62% | > 46 µM | > 46 µM | inactive | inactive |  |  |  | inactive | inactive | inactive | 11.5% |  |  | 
5 | CCNc1ncc2nc(-c3cccc(C#N)c3)c(=O)n(CCC#N)c2n1 | > 11.4 µM | 12.8% | 0.631 µM (active) | -1.23% | 14.1% | > 9.22 µM | > 46 µM | inactive |  |  |  | inactive | inactive | inactive |  |  | 0.0316 µM (active) |  | 
6 | NC[C@@H]1O[C@H](O[C@H]2[C@H](O)[C@H](O[C@H]3[C@@H](O)[C@H](N)C[C@H](N)[C@H]3O[C@H]3O[C@H](CN)[C@H](O)[C@H](O)[C@H]3N)O[C@@H]2CO)[C@@H](N)[C@@H](O)[C@@H]1O |  |  |  |  |  |  |  |  |  |  |  |  |  | inactive |  |  |  |  | 
7 | COCCNc1ccnc(-c2c(C)noc2C)n1 | > 11.4 µM | 3.45% | 2.51 µM (active) | 9% | 5.3% | > 46 µM | > 46 µM | inactive | inactive |  |  | inactive | inactive | inactive |  |  |  | inactive | inactive
